Data: the supplement of paper PMC9337992
± gives the standard deviation of the averaged measurements.

The compounds below were run on MDAMB468 (assay: cell proliferation (confluence) relative to DMSO control; higher = less growth inhibition). Conditions: 5 uM; 6 d.
Method: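 Epigenetic chemical probe screen: 15 TNBC cell lines, 500 cells per well in 384-well plates, treated with 5 uM of each of 36 SGC probes for 6 d. Confluency was imaged by IncuCyte ZOOM and normalised to DMSO control wells. Four replicate wells per compound.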

Question: How did the cell proliferation turn out when O=C(O)CNC(=O)c1c(O)c2ccccc2n(Cc2ccccc2)c1=O was run?
Answer: 77.3 ± 4.1%

Question: c1ccc([C@@H]2C[C@H]2NC2CCNCC2)cc1 was tested. Which cell proliferation did it give?
Answer: 79 ± 12%

Question: Which cell proliferation does the source give for COc1cc(C(=O)N2CC[C@@H](O)[C@@H](N)C2)cc2nc(-c3cc4ccccc4n3CC3CC3)n(C)c12 here?
Answer: 45.6 ± 5%
